Measured values taken from ChEMBL document CHEMBL5724796, “Tm Shift (DSF) assay results for EUbOPEN Chemogenomics Library” (2024).

Key:
Conditions in all cases: Compound concentration 20.0 uM
[1] = molecular target: Tyrosine-protein kinase ABL1 (Homo sapiens) (UniProt P00519)
[2] = molecular target: Bromodomain-containing protein 4 (Homo sapiens) (UniProt O60885)
[3] = molecular target: Cyclin-dependent kinase 2 (Homo sapiens) (UniProt P24941)
[4] = molecular target: Casein kinase I isoform delta (Homo sapiens) (UniProt P48730)
Chain of Casein kinase I isoform delta (Homo sapiens) (P48730 whole entry, looked up, canonical isoform): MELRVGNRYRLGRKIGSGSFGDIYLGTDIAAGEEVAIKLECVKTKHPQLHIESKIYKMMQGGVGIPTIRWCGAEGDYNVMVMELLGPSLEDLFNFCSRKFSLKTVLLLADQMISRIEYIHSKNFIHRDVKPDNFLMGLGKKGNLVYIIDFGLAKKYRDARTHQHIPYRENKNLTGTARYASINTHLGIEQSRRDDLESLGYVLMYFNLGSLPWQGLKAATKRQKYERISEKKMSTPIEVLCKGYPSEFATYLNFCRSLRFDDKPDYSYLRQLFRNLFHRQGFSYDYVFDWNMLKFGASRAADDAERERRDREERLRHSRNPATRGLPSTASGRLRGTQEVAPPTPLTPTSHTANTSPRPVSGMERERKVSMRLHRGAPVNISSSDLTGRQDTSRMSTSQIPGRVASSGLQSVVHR

[5] = molecular target: Glycogen synthase kinase-3 beta (Homo sapiens) (UniProt P49841)
Chain of Glycogen synthase kinase-3 beta (Homo sapiens) (P49841 whole entry, looked up): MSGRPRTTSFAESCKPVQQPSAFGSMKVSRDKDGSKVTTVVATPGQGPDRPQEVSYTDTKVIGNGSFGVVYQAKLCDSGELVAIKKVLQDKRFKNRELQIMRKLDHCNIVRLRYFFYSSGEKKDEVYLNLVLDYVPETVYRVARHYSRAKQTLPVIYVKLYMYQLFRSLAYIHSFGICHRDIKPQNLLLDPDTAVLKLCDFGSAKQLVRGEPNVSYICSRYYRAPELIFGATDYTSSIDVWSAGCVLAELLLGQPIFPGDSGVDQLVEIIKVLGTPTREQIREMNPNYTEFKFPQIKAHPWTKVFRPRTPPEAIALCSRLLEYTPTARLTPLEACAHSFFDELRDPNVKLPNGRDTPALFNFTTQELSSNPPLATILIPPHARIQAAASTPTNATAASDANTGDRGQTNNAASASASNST

[6] = molecular target: Mitogen-activated protein kinase 1 (Homo sapiens) (UniProt P28482)
Chain of Mitogen-activated protein kinase 1 (Homo sapiens) (P28482 whole entry): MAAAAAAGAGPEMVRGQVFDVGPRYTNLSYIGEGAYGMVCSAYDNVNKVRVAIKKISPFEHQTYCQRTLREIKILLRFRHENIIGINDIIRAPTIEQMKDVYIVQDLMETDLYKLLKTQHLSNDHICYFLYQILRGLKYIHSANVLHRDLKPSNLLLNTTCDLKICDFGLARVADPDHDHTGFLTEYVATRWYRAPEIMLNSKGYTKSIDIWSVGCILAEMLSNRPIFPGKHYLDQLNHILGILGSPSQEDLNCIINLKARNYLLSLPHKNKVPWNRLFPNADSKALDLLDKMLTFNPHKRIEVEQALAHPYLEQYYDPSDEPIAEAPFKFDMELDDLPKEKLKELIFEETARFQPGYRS

[7] = molecular target: T1, Aurora kinase A (Homo sapiens) (UniProt O14965)
T1 sequence (whole entry): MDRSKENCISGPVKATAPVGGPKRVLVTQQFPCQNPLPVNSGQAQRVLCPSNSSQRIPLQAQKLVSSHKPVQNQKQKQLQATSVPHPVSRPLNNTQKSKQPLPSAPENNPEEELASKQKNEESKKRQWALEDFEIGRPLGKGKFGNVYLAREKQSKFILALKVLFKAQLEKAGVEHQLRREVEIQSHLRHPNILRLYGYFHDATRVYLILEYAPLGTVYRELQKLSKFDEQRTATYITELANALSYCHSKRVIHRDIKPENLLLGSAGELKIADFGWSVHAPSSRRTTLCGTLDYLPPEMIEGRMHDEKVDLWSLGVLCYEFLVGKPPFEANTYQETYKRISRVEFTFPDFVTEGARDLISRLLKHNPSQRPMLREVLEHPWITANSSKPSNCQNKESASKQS

[8] = molecular target: T2, Transcription intermediary factor 1-alpha (Homo sapiens) (UniProt O15164)
T2 sequence (whole entry): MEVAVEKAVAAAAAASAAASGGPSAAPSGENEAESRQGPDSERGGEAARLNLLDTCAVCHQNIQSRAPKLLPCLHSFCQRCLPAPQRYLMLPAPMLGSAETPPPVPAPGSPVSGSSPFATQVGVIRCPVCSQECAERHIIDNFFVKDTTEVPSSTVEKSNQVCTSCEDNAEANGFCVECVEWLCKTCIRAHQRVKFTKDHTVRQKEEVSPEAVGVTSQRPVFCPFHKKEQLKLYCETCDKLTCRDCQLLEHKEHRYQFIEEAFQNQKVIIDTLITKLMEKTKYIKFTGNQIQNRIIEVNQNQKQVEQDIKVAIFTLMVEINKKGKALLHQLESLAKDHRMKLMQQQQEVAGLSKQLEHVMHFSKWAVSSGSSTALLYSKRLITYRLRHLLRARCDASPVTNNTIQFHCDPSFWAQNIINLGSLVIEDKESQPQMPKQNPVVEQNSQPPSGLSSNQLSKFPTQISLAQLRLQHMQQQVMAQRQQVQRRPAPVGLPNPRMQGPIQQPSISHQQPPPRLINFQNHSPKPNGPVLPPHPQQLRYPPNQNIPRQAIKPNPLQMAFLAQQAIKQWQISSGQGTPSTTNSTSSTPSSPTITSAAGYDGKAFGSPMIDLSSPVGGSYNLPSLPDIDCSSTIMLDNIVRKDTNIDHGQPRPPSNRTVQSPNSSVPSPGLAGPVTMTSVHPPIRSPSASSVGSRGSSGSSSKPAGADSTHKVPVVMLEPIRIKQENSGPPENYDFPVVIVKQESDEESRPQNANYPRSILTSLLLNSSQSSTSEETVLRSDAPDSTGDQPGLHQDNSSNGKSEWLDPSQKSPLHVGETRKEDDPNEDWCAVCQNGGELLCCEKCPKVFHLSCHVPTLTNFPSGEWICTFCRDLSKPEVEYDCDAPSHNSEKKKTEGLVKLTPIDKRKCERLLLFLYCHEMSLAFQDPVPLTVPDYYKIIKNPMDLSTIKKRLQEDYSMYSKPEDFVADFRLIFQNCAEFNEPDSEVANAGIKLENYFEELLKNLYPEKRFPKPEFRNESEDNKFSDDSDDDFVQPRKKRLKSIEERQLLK

Chain of Tyrosine-protein kinase ABL1 (Homo sapiens) (P00519 whole entry): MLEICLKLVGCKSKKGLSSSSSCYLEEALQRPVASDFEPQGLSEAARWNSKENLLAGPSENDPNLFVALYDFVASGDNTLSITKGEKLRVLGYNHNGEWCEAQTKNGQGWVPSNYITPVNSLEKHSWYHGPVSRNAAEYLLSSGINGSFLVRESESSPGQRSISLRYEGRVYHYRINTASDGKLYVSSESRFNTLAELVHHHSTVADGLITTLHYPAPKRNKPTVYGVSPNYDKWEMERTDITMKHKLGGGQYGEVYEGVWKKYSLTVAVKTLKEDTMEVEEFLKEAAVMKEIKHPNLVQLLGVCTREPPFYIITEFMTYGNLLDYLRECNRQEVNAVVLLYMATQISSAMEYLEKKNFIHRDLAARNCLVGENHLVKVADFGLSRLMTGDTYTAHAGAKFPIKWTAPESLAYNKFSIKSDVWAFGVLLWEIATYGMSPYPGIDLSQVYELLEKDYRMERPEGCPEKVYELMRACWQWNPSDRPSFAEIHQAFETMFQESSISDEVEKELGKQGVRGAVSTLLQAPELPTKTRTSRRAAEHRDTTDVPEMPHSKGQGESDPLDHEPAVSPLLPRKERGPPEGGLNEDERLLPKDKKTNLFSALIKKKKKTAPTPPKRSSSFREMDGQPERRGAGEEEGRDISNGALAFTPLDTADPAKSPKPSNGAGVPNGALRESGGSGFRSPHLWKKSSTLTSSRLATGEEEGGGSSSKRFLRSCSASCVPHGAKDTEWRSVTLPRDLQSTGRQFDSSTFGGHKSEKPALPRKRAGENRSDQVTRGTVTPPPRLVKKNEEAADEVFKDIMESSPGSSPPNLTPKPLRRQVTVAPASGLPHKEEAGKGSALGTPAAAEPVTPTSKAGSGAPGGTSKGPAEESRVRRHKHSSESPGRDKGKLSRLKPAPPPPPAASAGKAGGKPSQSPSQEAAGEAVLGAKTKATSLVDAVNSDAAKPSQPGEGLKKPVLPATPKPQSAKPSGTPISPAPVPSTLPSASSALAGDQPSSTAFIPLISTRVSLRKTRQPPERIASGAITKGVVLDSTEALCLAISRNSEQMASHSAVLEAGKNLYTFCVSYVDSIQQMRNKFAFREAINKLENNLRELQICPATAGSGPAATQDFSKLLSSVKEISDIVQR

Structure (SMILES)	ΔTm [1]	ΔTm [2]	ΔTm [3]	ΔTm [4]	ΔTm [5]	ΔTm [6]	ΔTm [7]	ΔTm [8]
O=C(CCl)Nc1ccc(S(=O)(=O)c2ccc(NC(=O)CCl)cc2)cc1	1.36 °C	-1.5 °C	0 °C	0.55 °C	0.48 °C	-1.61 °C	-0.12 °C	0.36 °C
Nc1c[nH]c(=O)c2cc(-c3ccccc3)sc12	0.27 °C	-1.56 °C	-0.22 °C	0.6 °C	-0.86 °C	0.57 °C	-0.64 °C	-1.2 °C
Cc1ncsc1-c1ccc([C@H](C)NC(=O)[C@@H]2C[C@@H](O)CN2C(=O)[C@@H](NC(=O)COCCCOCCNC(=O)C[C@@H]2N=C(c3ccc(Cl)cc3)c3c(sc(C)c3C)-n3c(C)nnc32)C(C)(C)C)cc1	-0.44 °C	7 °C	-3.66 °C	0.48 °C	0 °C	0 °C	0 °C	-3.36 °C
CCCCCCCC(=O)N[C@H](CN1CCCC1)[C@H](O)c1ccc2c(c1)OCCO2	0.07 °C	-0.36 °C	-0.06 °C	-0.32 °C	-0.11 °C	0.14 °C	-1.58 °C	-0.39 °C
O=C(NCCCc1ccccc1)c1cccc(-c2cc(O)c3ncccc3c2)c1	0.62 °C	-0.53 °C	0.91 °C	0.06 °C	0.84 °C	0.32 °C	-0.61 °C	0.72 °C
CCc1oc2ccccc2c1C(=O)c1cc(Br)c(O)c(Br)c1	0.11 °C	-6.7 °C	-2.31 °C	-9.78 °C	0 °C	-2.33 °C	0.35 °C	0 °C
CCNC(=O)NCCSC[C@H]1O[C@@H](n2cnc3c(N)ncnc32)[C@H](O)[C@@H]1O	0.85 °C	-1.51 °C	0.53 °C	0.63 °C	-0.36 °C	-1.34 °C	-0.19 °C	-1.13 °C
O=[N+]([O-])c1ccc(CSc2ncnc3c2ncn3[C@@H]2O[C@H](CO)[C@@H](O)[C@H]2O)cc1	-0.08 °C	-1.24 °C	-0.1 °C	-0.39 °C	-0.67 °C	0.1 °C	-1.6 °C	-0.18 °C
O=C(CN1CCN(c2ccc(F)cn2)CC1)Nc1nc2c(s1)CCCC2	0.42 °C	-2.75 °C	0.14 °C	-0.25 °C	0.02 °C	0.86 °C	-1.16 °C	-2.28 °C
CCNC(=O)c1noc(-c2cc(C(C)C)c(O)cc2O)c1-c1ccc(CN2CCOCC2)cc1	0.97 °C	-0.86 °C	0.79 °C	0.41 °C	0.48 °C	-0.06 °C	0.68 °C	0.38 °C
O=C(Cc1ccccc1)c1cc(O)c(O)c([N+](=O)[O-])c1	0.39 °C	-1.83 °C	0.33 °C	-0.3 °C	-0.88 °C	0.35 °C	0 °C	1.83 °C
O=C(O)CCNc1cc(N2CCc3ccccc3CC2)nc(-c2cccnc2)n1	0.76 °C	-1.28 °C	0.04 °C	0.2 °C	-0.02 °C	-0.29 °C	2.29 °C	-0.51 °C
CN(C)CCCCC(=O)Nc1ccc(NC(=S)NC(=O)c2ccc(C(C)(C)C)cc2)cc1	0.43 °C	-4.74 °C	0.19 °C	0.69 °C	1.54 °C	0.13 °C	-2.09 °C	-0.79 °C
Nc1nc(C(F)(F)F)nc2c1nnn2C[C@H]1CN(Cc2nccs2)CCO1	0.2 °C	-2.15 °C	0.32 °C	-0.15 °C	-0.98 °C	0.32 °C	-1.21 °C	0.71 °C
Cc1nc2ccccn2c1C(=O)CN1CCN(c2ccc(F)cn2)CC1	-0.05 °C	0.87 °C	0.63 °C	-0.29 °C	-0.25 °C	0.11 °C	-1.47 °C	0.7 °C
C[C@@H](Nc1nc2c(cnn2C2CCCC2)c(=O)[nH]1)C(=O)N1CC[C@H](F)C1	0.58 °C	-2.88 °C	0.63 °C	-0.33 °C	1.37 °C	0.07 °C	-2 °C	0.97 °C

Structure (SMILES)	ΔTm [1]	ΔTm [2]	ΔTm [3]	ΔTm [4]	ΔTm [5]	ΔTm [6]	ΔTm [7]	ΔTm [8]
O=C(O)C1CCCN(CCC=C(c2ccccc2)c2ccccc2)C1 (stereo not drawn)	0.13 °C	-2.59 °C	0 °C	-0.19 °C	-0.66 °C	0.13 °C	-2.34 °C	-1.2 °C
CC(=O)N[C@@H](C)C(=O)N[C@@H](CCC(=O)O)C(=O)N[C@H](C(=O)N[C@@H](C=O)CC(=O)O)C(C)C	0.22 °C	-2.8 °C	-0.37 °C	0.14 °C	-0.69 °C	0.23 °C	-1.91 °C	-0.66 °C
Cc1[nH]c2c(N3CCCCC3)c(-c3ccccc3)nn2c(=O)c1-c1ccc(O)cc1	-0.07 °C	0.61 °C	0.64 °C	-0.07 °C	-1.39 °C	0.65 °C	-0.41 °C	-0.15 °C
CC(C)(CNC(=O)c1cccc(-c2noc(C(F)(F)F)n2)c1)c1coc(-c2ccccc2)n1	0.61 °C	-3.84 °C	0.39 °C	0.45 °C	-8.42 °C	-3.6 °C	-2.8 °C	-1.82 °C
COc1ccc(-c2ccc3c(c2)COC3=O)n2nc(C3(C(=O)OCC(C)C)CC3)nc12	0.4 °C	2.58 °C	0.54 °C	0.04 °C	-0.38 °C	1.36 °C	-1.67 °C	0.5 °C
Nc1ncnc2c1c(I)cn2[C@@H]1O[C@H](CO)[C@@H](O)[C@H]1O	2.62 °C	-1.63 °C	5.37 °C	6.51 °C	3.65 °C	1.9 °C	1.18 °C	0.89 °C
O=C(O)Cn1nnc(-c2ccc(CN(CCCCOc3ccc(CN4CCCC4)cc3)CCc3ccccc3)cc2)n1	0.12 °C	-3.23 °C	-1.15 °C	0.14 °C	-0.71 °C	-0.45 °C	-2.88 °C	-1.13 °C
Cc1n[nH]c(C)c1Cc1sc2c(c1C(=O)N1C[C@H](O)CO1)c(=O)n(C)c(=O)n2CC(C)C	0.44 °C	-2.67 °C	0.95 °C	-0.14 °C	-0.85 °C	0.11 °C	-1.57 °C	0.69 °C
Cn1c(=O)cc(N2CCC[C@@H](N)C2)n(Cc2cc(F)ccc2C#N)c1=O	0.09 °C	-1.94 °C	0.46 °C	-0.06 °C	-0.59 °C	0.52 °C	-0.72 °C	0.97 °C
O=c1[nH][nH]c(=O)c2cc(OCc3ccsc3)ccc12	1.93 °C	-2.87 °C	0.73 °C	-0.03 °C	0.96 °C	0.65 °C	-1.5 °C	0.51 °C
O=C(c1ccc2[nH]ccc2c1)N1CCN(S(=O)(=O)c2ccc3[nH]c(=O)oc3c2)CC1	0.69 °C	-2.8 °C	-0.68 °C	0.15 °C	0 °C	0.48 °C	-1.69 °C	-0.16 °C
CC(C)(C)c1ccc(CN(C(=O)CN(Cc2c(F)c(F)c(F)c(F)c2F)S(=O)(=O)c2ccc(F)cc2)c2ccc(C(=O)NO)cc2)cc1	1.56 °C	8.81 °C	9.04 °C	-5.74 °C	14.4 °C	-2.29 °C	9.93 °C	0 °C
O=c1cc(-c2ccc(O)cc2)oc2c(CN3CCN(Cc4cccs4)CC3)c(O)cc(O)c12	2.39 °C	-1.3 °C	1.5 °C	-0.79 °C	2.99 °C	-1.64 °C	3.95 °C	2.2 °C
CC(C)c1c(-c2cnn(C(C)(C)C)c2)[nH]c2c(C#N)cnn2c1=O	0.32 °C	-1.11 °C	0.15 °C	-0.24 °C	0.53 °C	0.3 °C	-0.18 °C	0.36 °C
COc1cc(Nc2ncc(F)c(Nc3ccc4c(n3)N(COP(=O)(O)O)C(=O)C(C)(C)O4)n2)cc(OC)c1OC	2.78 °C	0.11 °C	5.51 °C	0.24 °C	-0.66 °C	-0.75 °C	13.3 °C	-1.96 °C
